According to PubChem BioAssay (NCATS):
Several values for one entry are separate records, joined by “and”; a condition that tells them apart may be missing. Identical values can stand only once. Records with an inconclusive call do not appear. Activity calls are given as the source filed them. Unless noted, calls come from the whole dose curve; as a rule, active = well fitted curve in the direction sought with a large enough effect; inconclusive = small, poorly fitted or top-dose-only effect, or another doubt; inactive = no such curve, though single readings can be large; an effect the other way counts as inactive or inconclusive.

Key:
[1] = qHTS assay for small molecule activators of the p53 signaling pathway (AID 651743; active = well fitted activation curve with a large enough effect in the signal ratio, not every such curve was filed as active; the % refers to the signal ratio; note: % of control where 0% means no effect); details: HCT-116 p53RE-bla, beta-lactamase FRET ratio, 16 h; activation: stronger effect = higher value
Procedure, shortened: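 After 16 hours compound treatment at 37 C, HCT-116 cells stably expressing p53RE-driven beta-lactamase were loaded with LiveBLAzer B/G FRET substrate for 2 hours at room temperature. Fluorescence intensity served as the p53 activation read-out.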

[2] = qHTS assay for small molecule activators of the nuclear factor-kappa B (NF-kB) signaling pathway (AID 651749; active = well fitted activation curve with a large enough effect in the signal ratio; the % refers to the signal ratio; note: % of control where 0% means no effect); details: NF-kB-bla ME-180 cells, beta-lactamase FRET ratio, 16 h; activation: stronger effect = higher value
Procedure, shortened: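 Activation measured after 16 hr compound treatment at 37C, 5% CO2, of 2,000 ME-180 cells/well stably expressing an NF-kB response element–driven beta-lactamase reporter, via FRET-disruption fluorescence.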

[3] = qHTS assay for small molecule disruptors of the mitochondrial membrane potential - 1 hr assay (AID 651754; calls by dose curve; note: % is set by controls: 0 for no effect and ±100 for the full control effect; nearly all actives have a fitted effect of over 35% in size)
Procedure, shortened: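 Loss of mitochondrial potential shifts the cationic dye from red mitochondrial aggregates to green cytoplasmic monomers. Cells (HepG2) are treated with compound for 1 hr before a 30 min dye incubation at 37C.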

[4] = qHTS assay for small molecule disruptors of the mitochondrial membrane potential - 5 hr assay (AID 651755; calls by dose curve; note: % is set by controls: 0 for no effect and ±100 for the full control effect; nearly all actives have a fitted effect of over 40% in size)
Procedure, shortened: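 Membrane-potential dye readout: red aggregate (540 ex/590 em) versus green monomer (490 ex/535 em) fluorescence after 30 min dye loading, following 5 hr compound exposure at 37C of overnight-plated HepG2 cells.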

[5] = target: Tumor necrosis factor (Homo sapiens) (UniProt P01375); experiment: qHTS assay to identify small molecules that stimulate Tumor Necrosis Factor-alpha (TNF-alpha) secretion (AID 651757; active = well fitted curve in the direction sought with a large enough effect in the signal ratio; the % refers to the signal ratio; note: 0% is about no effect)
Procedure, shortened: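 Human monocytic THP-1 cells are plated, treated with compound and held at 37 C for 17 hrs. Labeled anti-TNF-alpha antibody mixture is then added; after 3 hr at room temperature, TR-FRET signal reports secreted TNF-alpha.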

[6] = qHTS assay for environmental chemicals that activate the Aryl hydrocarbon Receptor (AhR) signaling pathway (AID 651777); details: 1A2-DRE human hepatoma cells, luciferase, 24 h; activation: stronger effect = higher value; note: % of control where 0% means no effect; nearly all actives have a fitted effect of over 15% in size
Procedure, shortened: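 Luminescence (One-Glo, 30 min, room temperature) reports AhR-driven luciferase in stably transfected human hepatoma cells bearing DRE and CYP1A2 promoter. Cells (1,200/well) were treated with compound for 24 hr at 37 C in qHTS format.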

[7] = target: Peroxisome proliferator-activated receptor alpha (Homo sapiens) (UniProt Q07869); experiment: qHTS assay for small molecule agonists of the peroxisome proliferator-activated receptor alpha (PPARalpha) signaling pathway (AID 651778); details: PathHunter PPARalpha complementation, chemiluminescence, 6 h; stronger effect = higher value; note: % of control where 0% means no effect
Procedure, shortened: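 Chemiluminescence from complemented enzyme reported PPARalpha activation in cells after 6 hr of compound treatment at 37 C. The detection reagent was incubated for 60 min at room temperature, and compounds were scored as agonists.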

[8] = target: Nuclear receptor ROR-gamma (Homo sapiens) (UniProt P51449); experiment: qHTS assay for small molecule antagonists of the retinoid-related orphan receptor gamma (ROR-gamma) signaling pathway (AID 651802);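 note: CHO cells with doxycycline-induced ROR-gamma expression; % is set by controls: 0 for no effect and ±100 for the full control effect; nearly all actives have a fitted effect of over 60% in size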
Procedure, shortened: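 Steps: cells dispensed; compound or DMSO transferred by pin tool; doxycycline added to induce the ROR response element-driven luciferase; plates held 16hr at 37C; ONE-Glo added and luminescence measured.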

[9] = qHTS assay for small molecule agonists of the antioxidant response element (ARE) signaling pathway measured by Nrf2-dependant transcriptional activity (AID 720636; active = well fitted curve in the direction sought with a large enough effect in the repeat runs; an effect the other way counts as inactive or inconclusive; note: % of control where 0% means no effect)
Procedure, shortened: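 Nrf2-dependent transcription read as ONE-Glo luciferase signal from ARE-luc HepG2 reporter cells after 16 hr compound treatment at 37 C, 5% CO2, in assay medium with 1% dialyzed FBS.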

[10] = qHTS assay for small molecule agonists of the antioxidant response element (ARE) signaling pathway measured by Nrf2-dependant transcriptional activity - cell viability counter screen (AID 720653; active = well fitted curve in the direction sought with a large enough effect in the repeat runs; an effect the other way counts as inactive or inconclusive; note: % is set by controls: 0 for no effect and ±100 for the full control effect); details: ARE-bla HepG2 viability, CellTiter-Glo ATP luminescence, 16 h; max response: stronger effect = lower value
Procedure, shortened: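 Cytotoxicity counter screen: intracellular ATP quantified by CellTiter-Glo luminescence in the same ARE-bla HepG2 plates, after 16 h compound exposure and a 2 h beta-lactamase substrate step.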

[11] = qHTS assay for cell viability of HEK293 cells (AID 743288); details: ATP luminescence (CellTiter-Glo), 18 h; max response: stronger effect = lower value; note: % is set by controls: 0 for no effect and ±100 for the full control effect; nearly all actives have a fitted effect of over 50% in size
Procedure, shortened: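 After 18 h compound exposure at 37 C, parental HEK293 cells (2,000/well) are lysed with CellTiter-Glo and luminescence is read following 30 min at room temperature.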

[12] = qHTS assay for cell viability of the p53RE-bla HCT-116 cell line (AID 743292); note: % is set by controls: 0 for no effect and ±100 for the full control effect; nearly all actives have a fitted effect of over 55% in size
Procedure, shortened: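 ATP-based luminescent viability (CellTiter-Glo, 30 min RT) after 16 h compound treatment at 37 C of p53RE-bla HCT-116 cells, seeded at 4,000 cells/well and rested 5 h before dosing.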

[13] = qHTS for Inhibitors of the Functional Ribonucleoprotein Complex (vRNP) of Lassa (LASV) Arenavirus: LASV Primary Screen - GLuc reporter signal (AID 1347082; calls by dose curve; tested in HEK293 reporter line; note: % is set by controls: 0 for no effect and ±100 for the full control effect; nearly all actives have a fitted effect of over 60% in size)
[14] = qHTS for Inhibitors of the Functional Ribonucleoprotein Complex (vRNP) of Lassa (LASV) Arenavirus: Viability assay - alamar blue signal for LASV Primary Screen (AID 1347083; calls by dose curve; tested in HEK293 reporter line; note: % is set by controls: 0 for no effect and ±100 for the full control effect; nearly all actives have a fitted effect of over 80% in size)
[15] = qHTS for Inhibitors of the Functional Ribonucleoprotein Complex (vRNP) of Lymphocytic Choriomeningitis Arenaviruses (LCMV): Viability assay - alamar blue signal for LCMV Primary Screen (AID 1347085; calls by dose curve; tested in HEK293 reporter line; note: % is set by controls: 0 for no effect and ±100 for the full control effect; nearly all actives have a fitted effect of over 80% in size)
[16] = target: Nucleoprotein (Lymphocytic choriomeningitis virus (strain Armstrong)) (UniProt P09992); experiment: qHTS for Inhibitors of the Functional Ribonucleoprotein Complex (vRNP) of Lymphocytic Choriomeningitis Arenaviruses (LCMV): LCMV Primary Screen - GLuc reporter signal (AID 1347086; calls by dose curve; note: % is set by controls: 0 for no effect and ±100 for the full control effect; nearly all actives have a fitted effect of over 70% in size)
[17] = Primary qHTS for Huh7 cytotoxicity: counterscreen for inhibitors of MERS-S pseudotyped particle cell entry (AID 1479147; calls by dose curve; note: % is set by controls: 0 for no effect and ±100 for the full control effect); details: outcome: dose series up to 57.1 µM unless noted
[18] = Primary qHTS for inhibitors of MERS-S pseudo-typed particle cell entry (AID 1479149; calls by dose curve; note: nearly all actives have a fitted effect of over 60% in size)
[19] = Primary qHTS for Vero E6 cytotoxicity: counterscreen for inhibitors of SARS-S pseudo-typed particle cell entry (AID 1479150; calls by dose curve; note: % is set by controls: 0 for no effect and ±100 for the full control effect); details: outcome: dose series up to 57.1 µM unless noted
[20] = Cytotoxicity counterscreen for inhibitors of SARS-CoV-2 cell entry (AID 1645845; calls by dose curve; note: nearly all actives have a fitted effect of over 50% in size)
Procedure, shortened: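 ATP-content luminescence (ATPLite 1step, 15 min RT) read after 48 h compound exposure of Expi293F cells stably expressing human ACE2; normalized to cells-only wells and media-only wells.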

[21] = Primary qHTS to identify inhibitors of SARS-CoV-2 cell entry (AID 1645846; calls by dose curve; note: nearly all actives have a fitted effect of over 45% in size); details: activity change, negative = inhibition: at 57.1 µM (top of the series) unless noted
Procedure, shortened: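 Luminescence readout (Bright-Glo luciferase) 48 h after pseudoparticle addition. HEK293-ACE2 cells, 1500/well; compound pre-incubation 1 h; Normalized to spike PP and bald PP.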

[22] = target: Glutathione peroxidase 1 (Homo sapiens) (UniProt P07203); experiment: Primary qHTS Assay for Inhibitors of Recombinant Selenoprotein Glutathione Peroxidase 1 (GPX1) (AID 1845191); note: nearly all actives have a fitted effect of over 65% in size
Procedure, shortened: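 NADPH consumption tracked by fluorescence at 340/450 nm between t=0 and t=15 min, room temperature. Final mix: 10 nM GPX1, 100 nM glutathione reductase, 1 mM GSH, 0.5 mM NADPH, 0.5 mM cumene hydroperoxide, 0.01% BSA; 30 min compound–enzyme preincubation.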

[23] = target: Phospholipid hydroperoxide glutathione peroxidase GPX4 (Homo sapiens) (UniProt P36969); experiment: Primary qHTS Assay for Inhibitors of Recombinant Selenoprotein Glutathione Peroxidase 4 (GPX4) (AID 1845192); note: nearly all actives have a fitted effect of over 65% in size
Procedure, shortened: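 NADPH consumption followed by fluorescence at 340/450 nm, t=0 and after 15 min at room temperature. Reaction started with cumene hydroperoxide (0.5 mM final) after 30 min compound–GPX4 preincubation; final 200 nM GPX4, 100 nM GR, 1 mM GSH, 0.5 mM NADPH.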

[24] = target: Nuclear receptor subfamily 1 group I member 2 (Rattus norvegicus) (UniProt Q9R1A7); experiment: qHTS assay for small molecule activators of the rat pregnane X receptor (rPXR) signaling pathway (AID 651751; call rule not given here; note: 0% is about no effect); details: rPXR reporter cells, luciferase (One-Glo), 24 h
[25] = qHTS assay for small molecule activators of the human pregnane X receptor (PXR) signaling pathway (AID 720659; call rule not given here; note: 0% is about no effect)

Sequence of Nuclear receptor subfamily 1 group I member 2 (Rattus norvegicus) (Q9R1A7 whole entry, looked up): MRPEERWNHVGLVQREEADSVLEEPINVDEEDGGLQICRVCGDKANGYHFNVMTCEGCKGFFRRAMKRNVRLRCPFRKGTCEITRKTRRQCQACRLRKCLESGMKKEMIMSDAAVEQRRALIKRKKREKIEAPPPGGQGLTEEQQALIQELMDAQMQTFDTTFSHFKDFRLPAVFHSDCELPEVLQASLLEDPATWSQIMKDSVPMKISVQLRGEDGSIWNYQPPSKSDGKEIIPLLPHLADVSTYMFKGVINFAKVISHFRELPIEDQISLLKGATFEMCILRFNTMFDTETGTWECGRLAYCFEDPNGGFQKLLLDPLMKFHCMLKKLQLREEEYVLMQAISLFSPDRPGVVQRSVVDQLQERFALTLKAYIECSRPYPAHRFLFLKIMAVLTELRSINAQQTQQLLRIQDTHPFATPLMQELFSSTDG
Sequence of Peroxisome proliferator-activated receptor alpha (Homo sapiens) (Q07869 whole entry, looked up): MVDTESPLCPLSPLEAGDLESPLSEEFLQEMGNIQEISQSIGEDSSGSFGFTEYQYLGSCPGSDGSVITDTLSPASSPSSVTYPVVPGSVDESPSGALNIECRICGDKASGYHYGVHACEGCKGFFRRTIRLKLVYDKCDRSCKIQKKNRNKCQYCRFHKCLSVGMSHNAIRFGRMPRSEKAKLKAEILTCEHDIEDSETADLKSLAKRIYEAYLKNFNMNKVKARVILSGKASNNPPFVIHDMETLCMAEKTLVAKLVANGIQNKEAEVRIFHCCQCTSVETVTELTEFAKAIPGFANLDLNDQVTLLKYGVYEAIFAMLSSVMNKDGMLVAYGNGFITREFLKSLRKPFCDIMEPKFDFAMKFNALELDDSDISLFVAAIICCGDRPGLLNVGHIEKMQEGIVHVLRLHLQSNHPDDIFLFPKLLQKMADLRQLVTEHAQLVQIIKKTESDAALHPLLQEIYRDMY
Sequence of Tumor necrosis factor (Homo sapiens) (P01375 whole entry, looked up): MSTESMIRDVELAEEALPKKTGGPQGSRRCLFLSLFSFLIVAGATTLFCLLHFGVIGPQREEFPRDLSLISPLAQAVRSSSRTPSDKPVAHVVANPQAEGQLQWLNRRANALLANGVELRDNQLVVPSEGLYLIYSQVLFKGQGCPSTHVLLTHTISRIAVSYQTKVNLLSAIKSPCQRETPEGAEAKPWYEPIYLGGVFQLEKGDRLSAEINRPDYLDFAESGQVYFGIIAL
Sequence of Nuclear receptor ROR-gamma (Homo sapiens) (P51449 whole entry, looked up): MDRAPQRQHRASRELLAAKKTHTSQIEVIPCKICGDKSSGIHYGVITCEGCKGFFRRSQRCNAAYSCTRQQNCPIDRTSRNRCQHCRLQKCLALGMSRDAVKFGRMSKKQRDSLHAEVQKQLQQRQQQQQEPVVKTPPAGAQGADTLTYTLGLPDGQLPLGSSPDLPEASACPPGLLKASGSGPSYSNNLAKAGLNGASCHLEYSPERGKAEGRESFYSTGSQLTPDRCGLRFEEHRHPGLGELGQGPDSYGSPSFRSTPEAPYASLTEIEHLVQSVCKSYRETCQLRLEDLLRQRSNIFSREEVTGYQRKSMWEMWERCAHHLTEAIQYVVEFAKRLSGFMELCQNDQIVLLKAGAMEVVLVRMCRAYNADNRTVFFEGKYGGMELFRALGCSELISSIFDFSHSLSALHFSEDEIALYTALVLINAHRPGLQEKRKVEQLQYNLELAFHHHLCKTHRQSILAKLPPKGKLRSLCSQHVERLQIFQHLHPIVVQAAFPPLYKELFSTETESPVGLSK
Sequence of Glutathione peroxidase 1 (Homo sapiens) (P07203 whole entry, looked up): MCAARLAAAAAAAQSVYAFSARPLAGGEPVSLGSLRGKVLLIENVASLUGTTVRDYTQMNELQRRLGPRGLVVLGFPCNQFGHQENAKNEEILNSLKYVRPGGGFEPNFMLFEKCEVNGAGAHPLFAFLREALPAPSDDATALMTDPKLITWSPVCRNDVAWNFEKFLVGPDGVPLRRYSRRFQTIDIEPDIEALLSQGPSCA
Sequence of Phospholipid hydroperoxide glutathione peroxidase GPX4 (Homo sapiens) (P36969 whole entry, looked up): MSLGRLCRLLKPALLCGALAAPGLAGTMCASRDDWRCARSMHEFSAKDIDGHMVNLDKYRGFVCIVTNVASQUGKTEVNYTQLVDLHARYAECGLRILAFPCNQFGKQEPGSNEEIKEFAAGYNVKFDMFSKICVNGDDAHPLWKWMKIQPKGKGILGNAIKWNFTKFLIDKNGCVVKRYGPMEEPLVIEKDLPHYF
Sequence of Nucleoprotein (Lymphocytic choriomeningitis virus (strain Armstrong)) (P09992 whole entry, looked up): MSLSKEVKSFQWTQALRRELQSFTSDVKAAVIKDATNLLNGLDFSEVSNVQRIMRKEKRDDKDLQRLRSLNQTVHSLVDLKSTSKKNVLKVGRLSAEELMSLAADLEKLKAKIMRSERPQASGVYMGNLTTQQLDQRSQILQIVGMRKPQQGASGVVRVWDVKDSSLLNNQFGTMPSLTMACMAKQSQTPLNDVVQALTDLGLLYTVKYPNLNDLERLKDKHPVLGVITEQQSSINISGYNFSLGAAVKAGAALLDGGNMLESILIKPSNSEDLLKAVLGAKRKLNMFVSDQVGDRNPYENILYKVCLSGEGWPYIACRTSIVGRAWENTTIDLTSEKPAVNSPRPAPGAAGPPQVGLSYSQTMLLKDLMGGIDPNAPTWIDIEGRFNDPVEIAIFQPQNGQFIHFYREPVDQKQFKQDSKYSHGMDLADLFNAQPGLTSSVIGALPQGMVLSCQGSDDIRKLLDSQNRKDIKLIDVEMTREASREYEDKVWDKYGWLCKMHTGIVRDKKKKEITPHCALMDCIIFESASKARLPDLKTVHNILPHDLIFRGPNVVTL

Cc1ccccc1O
-10.9% [at 114 µM]: activity change, negative = inhibition [21]
inactive: activation [1] -4.62% and -1.52% | activation [2] 0.871% and 6.75% | Potency [3] | Potency [4] | outcome [5] | activation [6] -0.175% and -0.566% | max response [7] -1.66% and -0.689% | Potency [8] | Potency [9] | max response [10] -2.37% and 9.1% | max response [11] -5.04% and -4.42% | outcome [12] | Potency [13] | Potency [14] | Potency [15] | Potency [16] | outcome [17] | Potency [18] | outcome [19] | Potency [20] | Potency [22] | Potency [23] | max response [24] 0.289% and -3.94% | outcome [25]
